Cav32 inh: blocks human Cav3.2 T-type calcium channel | B-score at 10 µM | Cav3.2-expressing cells, Fluo-4 calcium fluorescence FDSS; active compounds read low | 100,000 compounds, 4% hits | O95180 | AID 449739;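 active means single-dose well whose peak fluorescence ratio is a statistical outlier from its plate by either plate-standardised score or position-corrected B-score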
CYP2C9 inhib: human CYP2C9 inhibition; 96,000 compounds, 20% hits; inhibition, % at 5 µM; AID 777; P11712; CYP2C9 Supersomes, luciferin-H conversion, luminescence;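 active means blocking of liver enzyme CYP2C9 beyond about 50% at 5 µM, limit read from the data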
Target sequence (P11712 whole entry, looked up): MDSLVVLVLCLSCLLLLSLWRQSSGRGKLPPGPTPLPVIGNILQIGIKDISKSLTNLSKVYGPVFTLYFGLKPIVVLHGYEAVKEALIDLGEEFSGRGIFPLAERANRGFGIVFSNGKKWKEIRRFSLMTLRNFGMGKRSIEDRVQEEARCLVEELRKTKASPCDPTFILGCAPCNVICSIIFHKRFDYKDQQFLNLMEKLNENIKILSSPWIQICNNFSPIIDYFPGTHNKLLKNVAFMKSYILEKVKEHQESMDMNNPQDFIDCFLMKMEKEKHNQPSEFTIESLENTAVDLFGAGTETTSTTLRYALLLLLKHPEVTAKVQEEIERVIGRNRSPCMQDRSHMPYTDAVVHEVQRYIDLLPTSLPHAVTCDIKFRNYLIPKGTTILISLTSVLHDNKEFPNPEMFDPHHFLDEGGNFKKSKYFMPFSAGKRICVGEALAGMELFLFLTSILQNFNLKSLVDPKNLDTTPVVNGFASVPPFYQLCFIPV
CYP2C9 activ: activators of human CYP2C9 | P11712 | recombinant CYP2C9, luciferin-H conversion, luminescence; active compounds read high; factor 1 = untreated enzyme, 0 = blocked | activation factor at 5 µM | 96,000 compounds, 1.4% hits | AID 1024;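 active means activation factor of 2 or more for CYP2C9 at a 5 µM dose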;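 further: 0 = sulfaphenazole-blocked wells and 1 = vehicle-only wells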
CYP2C19 act: activators of human cytochrome P450 2C19; P33261; 96,000 tested, under 10 active; activation factor at 5 µM; recombinant CYP2C19, luciferin-H EGE luminescence; active compounds read high; 0 = fully inhibited enzyme, 1 = untreated enzyme; AID 1025;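 active means activation factor of at least 2 at 5 µM in the primary screen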;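 further: 0 = wells with 2.5 mM tranylcypromine and 1 = vehicle-only wells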
CYP2C19 inhib: inhibitors of human CYP2C19. P33261. CYP2C19 Supersomes, luciferin-H EGE luminescence, 30 min. inhibition, % at 5 µM. 96,000 compounds, 21% hits;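 active means CYP2C19 inhibition above a set limit at 5 µM in the primary screen, cut at about 50% in these data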;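 further: plate controls were negative control wells for no effect and 2.5 mM tranylcypromine positive control for full effect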
Starred values were filed as active, the others as inactive; x = no result shown. In the library only some 27% were active in any assay of this set; here they are far more common.

SMILES	Cav32 inh	CYP2C9 inhib	CYP2C9 activ	CYP2C19 act	CYP2C19 inhib
O=C(NCc1ccc(Cl)cc1)c1noc2c1CCCCC2	-5.03*	44.3	0.6	0.8	20.3
Cc1ccnc(Sc2nc3c(c(=O)[nH]c(=O)n3C)n2CCCc2ccccc2)n1	-0.164	40.1	0.6	0.7	26.0
CCO[C@H]1OC(C(=O)NC2CC2)=C[C@@H](C2CC2)[C@@H]1CCCO	0.0793	x	x	x	x
CCOC(=O)c1cc2sc(C)cc2n1CC(=O)NCc1ccc(F)cc1	-0.321	14.3	0.9	0.3	72.3*
COC(=O)C(C)NS(=O)(=O)c1ccc(NC(C)=O)cc1 (centres undefined)	-0.21	13.8	0.9	0.9	14.3
O=C(c1ccc(F)cc1)N1CCC(N2CCCCCC2)CC1	-0.545	2.4	1	1	2.9
Cc1sc2ncnc(OCC(=O)N3CCN(S(=O)(=O)c4ccccc4)CC3)c2c1C	2.42	x	x	x	x
COc1ccc(CNC(=O)c2ccc3c(c2)N(C)C(=O)CS3=O)cc1 (centres undefined)	-0.534	63.6*	0.4	1	-3.3
CCn1c(SCC(=O)N2CCCc3ccccc32)nnc1-c1c[nH]c2ccccc12	-3.34	-11.6	1.1	0.2	75.7*
CCn1c(SCC(=O)N2CCN(c3ccccc3)CC2)nnc1-c1c[nH]c2ccccc12	-1.84	-10.8	1.1	0.4	64.0*
CCN(CC)CCC(c1ccc(N(C)C)cc1)c1c(O)cc(OC)cc1OC (centres undefined)	0.178	x	x	x	x
N=C1C(c2ccccc2)=C(O)C2CCc3ccccc3N12 (centres undefined)	-0.4	-18.5	1.2	1.2	-19.8
CC(=O)NC1CC2CCCC(C1)N2C(=O)Nc1ccc(Cl)c(C(F)(F)F)c1 (centres undefined)	-0.253	12.1	0.9	0.4	57.8*
Cc1cccc2c1OCC/C2=N\NC(=O)COc1ccccc1	-1.72	35.2	0.6	0.8	23.1
CCCCSCCCNC(=O)Nc1cccc(OC)c1	-2.26	72.6*	0.3	0.2	80.5*
N#CC1=C2SCCN2C(=O)C(C#N)C12CCCCC2 (centres undefined)	0.107	36.0	0.6	0.5	45.2
Cc1cc2c(c(SCC(=O)NCCc3ccccc3)n1)C(=O)OC2	0.768	12.4	0.9	0.7	29.6
O=C(N1CCCCCC1)N1CCN(S(=O)(=O)N2CCCCC2)CC1	-0.429	32.9	0.7	0.7	31.7
C/C(O)=C\c1nc2ccccc2oc1=O	0.0308	-14.2	1.1	1.1	-11.7
CC(O)CNc1nc2ccccc2n1CC(=O)NCCc1ccc(Cl)cc1 (centres undefined)	-0.098	36.3	0.6	0.5	50.3*
O=C(c1ccc(Cl)cc1)c1nnc(-c2ccncc2)o1	-0.214	46.9	0.5	0.2	78.3*
CN(C)c1oc(-c2ccco2)nc1C#N	-1.23	0.1	1	1	-1.0
O=C(CN1CCOCC1)Nc1nc(-c2ccc3c(c2)CCN3S(=O)(=O)c2ccccc2)cs1	0.00221	86.4*	0.1	0.3	67.6*
O=C(O)Cc1ccc2[nH]c3ccc(CC(=O)O)cc3c2c1	0.751	-2.0	1	1	-0.8
CCOC(=O)CC(Nc1nc(N2CCOCC2)nc(N2CCOCC2)n1)c1ccccc1Cl (centres undefined)	x	53.1*	0.5	0.3	67.5*
SMILES	Cav32 inh	CYP2C9 inhib	CYP2C9 activ	CYP2C19 act	CYP2C19 inhib
Cc1nn(-c2ccc(F)cc2)c(Cl)c1/C=C(\CCC(=O)O)c1nc2ccccc2s1	-2.12	17.2	0.8	0.9	5.5
CC(C)CCNC(=O)c1cccc(C(=O)NCCC(C)C)c1	-0.0131	37.4	0.6	0.9	8.1
Cc1nc2ccc(S(=O)(=O)NCC(=O)N3CCC(C)CC3)cc2s1	0.483	14.5	0.9	0.5	50.0*
CCCCn1nc2cc(C(=O)NCc3ccc4c(c3)OCO4)ccc2c1OCC	0.952	65.7*	0.3	0.4	59.3*
CCOc1ccc(-c2nc(N)ncc2Oc2ccccc2Br)c(O)c1	0.0401	6.1	0.9	0.8	16.7
O=C(CC1CC2CCC1C2)OCC(=O)c1c[nH]c2ccccc12 (centres undefined)	-3.05	-18.5	1.2	0.3	70.2*
COc1ccc(N(C(=O)Cn2nnc3ccccc32)C(C(=O)NCc2ccco2)c2ccc(C)o2)cc1 (centres undefined)	-0.771	58.2*	0.4	0.3	68.2*
CN(Cc1ccc(-n2cccn2)cc1)C(=O)c1cnn2c1NC(c1ccco1)CC2C(F)(F)F (centres undefined)	-7.65*	78.2*	0.2	0.5	48.9
CCc1c(C)sc(NC(=O)c2cccs2)c1C(=O)OC(C)C	-1.47	64.3*	0.4	0.5	50.7*
CN(Cc1ccccc1)S(=O)(=O)c1ccc(NS(=O)(=O)Cc2ccccc2)cc1	-3.84*	94.3*	0.1	0.1	93.6*
Cc1[nH]nc(SCC(=O)N2CCC(C)CC2)c1[N+](=O)[O-]	0.0206	20.0	0.8	0.5	48.2
Cc1nc(C(=O)Nc2ccc(Cl)cc2Cl)nn1-c1cc(OC(C)C)c(Cl)cc1Cl	-0.516	58.2*	0.4	1	4.0
CC(CNS(=O)(=O)c1cc(Cl)ccc1Cl)CN(C)C (centres undefined)	0.104	-3.2	1	0.7	30.4
Cc1nc2sc3c(c2c(=O)[nH]1)CCC3	-0.0233	-17.8	1.2	1.2	-16.5
CC(=O)Nc1ccc(S(=O)(=O)Nc2ccc(S(=O)(=O)N3CCCC3)cc2)cc1	-0.118	x	x	x	x
Cc1cc(C)cc(N(C(=O)Cn2nnc3ccccc32)C(C(=O)NCc2ccco2)c2ccncc2)c1 (centres undefined)	-0.0126	13.3	0.9	0.7	33.2
CCOC(=O)C1=C(CN2CCC(C)CC2)NC(=O)NC1c1ccc(Cl)cc1 (centres undefined)	-1.24	89.3*	0.1	0.2	77.9*
COc1ccc(NC(=O)CSc2ncccc2C(=O)OC(C)C)cc1OC	-0.109	76.9*	0.2	0.1	92.0*
CC1CCN(C(=O)c2cc3ccccc3o2)CC1	-0.598	21.9	0.8	0.1	86.0*
CCCC(=O)C1=C(O)C(C(=O)OC)C(C)(C)CC1=Nc1ccc(N)cc1 (centres undefined)	0.484	42.3	0.6	0.5	51.7*
O=C(O)c1c(Cl)c(Cl)c(Cl)c(Cl)c1C(=O)N1CCOCC1	-0.0136	19.4	0.8	0.9	7.6
COC(=O)c1cc2sccc2n1CC(=O)N1CCCc2ccccc21	-2.69	68.7*	0.3	0.2	83.1*
Clc1ccc(CSc2nccn2Cc2ccccc2)cc1	-5.05*	-9.1	1.1	0.1	93.1*
COc1ccc(NC(=O)C2CCCN(c3c4c(nc5ncnn35)CCC4)C2)cc1 (centres undefined)	-0.237	80.0*	0.2	0.7	31.2
CCOC(=O)c1[nH]c(C)c(/C(O)=C2\C(=O)C(=O)N(CCN3CCOCC3)C2c2cccs2)c1C (centres undefined)	-0.0164	-1.6	1	0.7	28.6
C/C(CCc1ccc2c(c1)OCO2)=N\N=C(/N)SC1CC(=O)N(c2ccc(Cl)cc2)C1=O (centres undefined)	-4.1*	54.7*	0.5	0.8	24.5
CC1CN(C(=O)c2cccs2)CCN1C(=O)c1cccs1 (centres undefined)	-0.201	88.6*	0.1	0	96.0*
COc1ccc(NC(=O)c2ccco2)c(NC(=O)Cc2cccs2)c1	0.318	40.7	0.6	0.6	40.3

Screening results (PubChem BioAssay)
